About 3,300 (1.1%) of roughly 290,000 compounds were called active. Cut-off read from the data, not from the text of the source: active = binding response below about 67% or above about 130%; inconclusive = no clear call, values can overlap the other calls; inactive = in between. Only a selection was taken, and actives are over-represented in it overall.

The assay addresses Mitogen-activated protein kinase kinase kinase 2 (Homo sapiens) (UniProt Q9Y2U5). Description: wildtype MEKK2 PB1-MEK5 interaction, increase or decrease – biochemical, multiplex bead flow cytometry, Alexa488-MEK5, primary screen (AID 1531). Conditions: Alexa488-MEK5 binding to MEKK2 WT, at 10 µM, actives lie on both sides. A general note: A flow cytometer gives signals particle by particle.
Consider `O=C(CN1CCN(S(=O)(=O)c2cc(Cl)ccc2Cl)CC1)c1ccc(O)c(O)c1`, for which the binding response (% of control) was 97% (inactive).

Consider `Cc1cccc(N(C(=O)c2sc(C)nc2C)C(C(=O)NCC2CCCO2)c2ccccc2)c1` (stereo not drawn), for which the binding response (% of control) is 106% (inactive).

Regarding `COc1ccc(C2CC(c3cccs3)=NN2c2nc(C)c(C(C)=O)s2)cc1OC` (stereo not drawn), the binding response (% of control) is 63% [inhibitor] (active).

Consider `COC(=O)c1c(NC(=O)COC(=O)[C@@H](NS(=O)(=O)c2ccccc2)C(C)C)sc2c1CCC2`, for which the binding response (% of control) was 1% [inhibitor] (active).

Turning to `COc1ccc(C(C)NC(=S)NC2CCCCC2)cc1OC` (stereo not drawn), the binding response (% of control) is 101% (inactive).

Regarding `CCN1CCN(CCCCOc2ccccc2F)CC1`, the binding response (% of control) is 98% (inactive).

On to `COc1ccc2c(c1)CCNC2Cc1ccc(OC)c(O)c1` (stereo not drawn), for which the binding response (% of control) is 96% (inactive).

Consider `C#CCOCCOCCOCCNc1nc(N2CCN(C(=O)[C@H](CCC(=O)O)n3cc(C(N)CO)nn3)CC2)nc(N2CCN(C(=O)[C@H](Cc3ccc(O)cc3)n3cc(C(N)[C@H](C)CC)nn3)CC2)n1` (stereo partly drawn), for which the binding response (% of control) is 108% (inactive).

On to `CCOC(=O)c1ccc(N2C(=O)CC(N3CCN(C(=O)c4ccccc4)CC3)C2=O)cc1` (stereo not drawn), for which the binding response (% of control) is 96% (inactive).

`O=C(NCCc1ccccc1)C1CC1`: the binding response (% of control) was 103% (inactive).

Take `COc1ccccc1NC(=O)c1ccc(N2CC3CC(C2)c2cccc(=O)n2C3)c(NC(=O)c2cccnc2)c1` (stereo not drawn): the binding response (% of control) was 105% (inactive).

As for `Cc1cccc(C)c1NC(=O)C1(C)c2cccc[n+]2CC(=O)N1Cc1cccs1` (stereo not drawn), the binding response (% of control) is -5% (active).

For `Cc1cc(Br)ccc1NC(=S)NC1CCCC1`, the binding response (% of control) was 94% (inactive).

For `O=C(NCC1CCCCC1)c1cc(S(=O)(=O)N2CCCCC2)ccc1N1CCOCC1`, the binding response (% of control) was 4% [inhibitor] (active).

`COC(=O)C(C)n1cnc2c(nnn2-c2cccc(Cl)c2)c1=O` (stereo not drawn): the binding response (% of control) was 106% (inactive).

On to `O=C(NCCc1c[nH]c2ccccc12)C1CCN(Cc2ccc(Br)cc2)CC1`, for which the binding response (% of control) is 125% (inactive).

For the compound `O=C(NCc1ccccc1Cl)c1csc2c1CCCCC2`, the binding response (% of control) is 93% (inactive).

Consider `C#CCOCCOCCOCCNc1nc(N2CCN(C(=O)[C@H](C(C)C)n3cc(CCO)nn3)CC2)nc(N2CCN(C(=O)[C@H](C(C)C)n3cc(CCO)nn3)CC2)n1`, for which the binding response (% of control) was 97% (inactive).

Consider `CC(C)(C)n1nnnc1C(c1ccccc1F)N1CCN(C(=O)c2ccco2)CC1` (stereo not drawn), for which the binding response (% of control) was 99% (inactive).

Turning to `Cn1ccc(=Nc2ccc(NC(=O)c3ccc(N=c4ccn(C)c5ccc([N+](=O)[O-])cc45)cc3)cc2)cc1`, the binding response (% of control) was 146% (active).

In the case of `O=C(OCC(=O)N1CCN(C(=O)c2ccco2)CC1)c1cccc(O)c1`, the binding response (% of control) was 106% (inactive).

Consider `CC1CN(C(=O)CCC(=O)NCc2cccnc2)c2ccccc2O1` (stereo not drawn), for which the binding response (% of control) is 103% (inactive).

With `O=C(Nc1ccccc1Cl)NC1(C(=O)N2CCOCC2)CCCCC1`, the binding response (% of control) was 96% (inactive).

For `OC(COc1cccc2ccccc12)CN1CCN(c2ccccn2)CC1` (stereo not drawn), the binding response (% of control) was 105% (inactive).

For `Cc1nc(/N=C(\N)NC(=O)NC2CCCCC2)nc2ccccc12`, the binding response (% of control) is 108% (inactive).

Turning to `COc1cccc(OCCCN2CCCCCC2)c1`, the binding response (% of control) is 102% (inactive).

Turning to `CS(=O)(=O)N(CC(=O)N1CCN(Cc2ccccc2)CC1)c1ccc2c(c1)OCCO2`, the binding response (% of control) was 103% (inactive).

As to `CCCC[C@@H]1CN=C(N)N1CCc1cccc(F)c1`, the binding response (% of control) is 107% (inactive).

On to `COc1cc(-c2nc(-c3ccncc3)no2)cc(OC)c1OC`, for which the binding response (% of control) was -3% [inhibitor] (active).

In the case of `Fc1ccccc1COc1cccc2cccnc12`, the binding response (% of control) is 110% (inactive).

With `O=C(CSc1ccc(-c2ccccn2)nn1)Nc1ccccc1`, the binding response (% of control) is 110% (inactive).

For the compound `CCCCOc1ccc(C(=O)NCc2ccncc2)cc1`, the binding response (% of control) is 111% (inactive).

Take `COc1ccc(NC(=O)NCCN2CCN(c3ccc(C)cc3)CC2)c(Cl)c1`: the binding response (% of control) was 113% (inactive).

With `Cc1ccc(OCc2nc3ccccc3n2C)cc1`, the binding response (% of control) is 103% (inactive).

For the compound `Cc1ccc(CN(CC(=O)NC2CCCCC2)C(=O)c2csnn2)cc1`, the binding response (% of control) is 104% (inactive).

Take `CCN1/C(=C\c2ccc3ccccc3[n+]2CC)Sc2cc(C)ccc21`: the binding response (% of control) was 20% [inhibitor] (active).

On to `COc1ccc(C)cc1Nc1n[n+](-c2ccccc2)c(-c2cccc(Cl)c2Cl)s1`, for which the binding response (% of control) was 120% (inactive).

`COCCNc1cc(-c2ccccc2)nc2cc(-c3cccc(F)c3)nn12`: the binding response (% of control) was 118% (inactive).

As to `CC1CCCC(C)N1C(=O)CSc1nnnn1C1CCCC1` (stereo not drawn), the binding response (% of control) was 100% (inactive).

Take `O=C(Nc1cccc(-c2nc3ccccc3[nH]2)c1)c1ccc(C(=O)Nc2cccc(-c3nc4ccccc4[nH]3)c2)cc1`: the binding response (% of control) is 63% [inhibitor] (active).

With `O=C(Nc1ccccc1[N+](=O)[O-])C1C(c2ccccc2)=C1c1ccccc1`, the binding response (% of control) was 97% (inactive).

Take `CCC(=O)c1ccc(OCC(=O)Nc2ccc3nc(C)sc3c2)cc1`: the binding response (% of control) is 87% (inactive).

Turning to `Cc1cc(CN(C)C(=O)c2cc(COc3ccc(C)c(C)c3)on2)n[nH]1`, the binding response (% of control) was 109% (inactive).

Regarding `O=C(Nc1cccc(Cl)c1)c1cc(S(=O)(=O)N2CCCCC2)c[nH]1`, the binding response (% of control) is 100% (inactive).

For `CCCOc1ccc(Cl)cc1Nc1nc(NCCO)nc(N2CCCC2)n1`, the binding response (% of control) was 112% (inactive).

For `COCOc1cc(O)c(C(=O)/C=C/c2ccc(OCOC)c(OCOC)c2)c(OCOC)c1`, the binding response (% of control) is 111% (inactive).

Turning to `Cc1ccc2nc(N(CCN(C)C)C(=O)C3=COCCO3)sc2c1`, the binding response (% of control) was 113% (inactive).

`Cc1nc(-c2ccccc2)sc1C1(C)CC(c2cccnc2)=NO1` (stereo not drawn): the binding response (% of control) was 101% (inactive).

With `COc1ccccc1/C=N/Nc1nc(C)c(C(C)=O)s1`, the binding response (% of control) was 95% (inactive).

Take `O=C(CN1C(=O)c2cccnc2Oc2ccc(Cl)cc21)Nc1ccc(F)cc1`: the binding response (% of control) is 50% [inhibitor] (active).

As for `N#C/C(=C\c1cccnc1)C(=O)Nc1ccc(SC(F)F)cc1`, the binding response (% of control) was 107% (inactive).

On to `Cc1cccc(C)c1NC(=O)N1CC(C)OC(C)C1` (stereo not drawn), for which the binding response (% of control) is 107% (inactive).

Regarding `CC(=O)Nc1ccc(NC(=O)CS(=O)(=O)c2cn(CC(=O)N3CCCCC3)c3ccccc23)cc1`, the binding response (% of control) was 99% (inactive).

Regarding `S=C(NCCCc1ccccc1)Nc1ccc(Br)cc1`, the binding response (% of control) is 100% (inactive).

With `COc1ccc(C=C(C#N)C#N)c(CSc2ccccn2)c1`, the binding response (% of control) is 103% (inactive).

In the case of `O=[N+]([O-])c1ccc(N/N=C/c2ccccc2)cc1`, the binding response (% of control) was 99% (inactive).

On to `CS(=O)(=O)Nc1cccc(C2=NN(C(=O)c3cccc(F)c3)C(c3cccs3)C2)c1` (stereo not drawn), for which the binding response (% of control) is 102% (inactive).

Consider `O=C(NC1CCN(Cc2ccccc2)CC1)c1c(F)cccc1F`, for which the binding response (% of control) was 113% (inactive).

For `Cc1nc2ccccc2nc1N/N=C/c1ccc(O)cc1O`, the binding response (% of control) is 101% (inactive).

Regarding `CC1(C)S[C@@H]2[C@H](NC(=O)COc3ccccc3)C(=O)N2C1C(=O)OCc1ccccc1` (stereo partly drawn), the binding response (% of control) is 93% (inactive).

Take `Cc1ccc(NC(=O)CN(C)CC(=O)Nc2cccc(F)c2)cc1[N+](=O)[O-]`: the binding response (% of control) is 97% (inactive).

For `O=S(=O)(NCC1CC1)c1ccc(F)c(Cl)c1`, the binding response (% of control) was 97% (inactive).

`COc1ccccc1N1CCN(CCCCOc2ccc(F)cc2)CC1`: the binding response (% of control) is 135% (active).

On to `COc1ccc(C(=O)NC(=S)N2CCNC(=O)C2CC(=O)OC(C)C)cc1` (stereo not drawn), for which the binding response (% of control) is 107% (inactive).

`O=C(CSc1nc(Nc2ccccc2)nc(N2CCOCC2)n1)Nc1cc(Cl)ccc1O`: the binding response (% of control) is 99% (inactive).

Regarding `O=C(Nc1nnc(C2CC2)s1)c1cc(Cl)sc1Cl`, the binding response (% of control) was 102% (inactive).

Consider `COc1ccc(CCn2c(NN=C3CCCC3)nc3c2c(=O)[nH]c(=O)n3C)cc1`, for which the binding response (% of control) was 39% [inhibitor] (active).

As for `O=C(CNC(=O)OCc1ccccc1)NC1CCCCNC1=O` (stereo not drawn), the binding response (% of control) was 100% (inactive).

As to `O=C(NCCCN1CCCC1=O)C(=O)NCC1OCCN1S(=O)(=O)c1ccc(Br)cc1` (stereo not drawn), the binding response (% of control) is 103% (inactive).

Regarding `CN1CCC(=O)N([C@H](CO)Cc2ccccc2)CC1`, the binding response (% of control) was 97% (inactive).

Consider `CN(Cc1ccccc1)CC(O)COc1ccc(CNCc2cc3ccccc3s2)cc1` (stereo not drawn), for which the binding response (% of control) is 138% (active).

As for `Cc1ccc(NC(=O)C/C(N)=N/O)cc1Cl`, the binding response (% of control) was 100% (inactive).

As for `Cc1cccc(-c2ncc(CN3CCC(CO)(CCCc4ccccc4)CC3)cn2)c1`, the binding response (% of control) was 163% (active).

`CC(Oc1cccc(Cl)c1)C(=O)NC1CC(C)(C)NC(C)(C)C1` (stereo not drawn): the binding response (% of control) is 107% (inactive).

As to `CCOc1nnc(C)c2c(C)n(-c3cccc(Cl)c3)nc12`, the binding response (% of control) was 72% [inhibitor] (active).

In the case of `CCS(=O)(=O)C1=NSC2=NC(=O)/C(=C\c3cc(C)n(-c4cccc(OC)c4)c3C)C(=N)N21`, the binding response (% of control) was 98% (inactive).

`CCN(CC)S(=O)(=O)c1ccc(N2CCOCC2)c(NC(=O)C2CSC3(C)CCC(=O)N23)c1` (stereo not drawn): the binding response (% of control) is 100% (inactive).

Take `Cc1ccc(CSCC2Nc3ccc(C(=O)N4CCN(c5ccc(F)cc5)CC4)cc3NC2=O)cc1` (stereo not drawn): the binding response (% of control) was 94% (inactive).

Take `CCCOc1ccc(C(=O)C(CCC(CNCC)C(=O)c2ccc(OCCC)cc2)CNCC)cc1` (stereo not drawn): the binding response (% of control) is 188% (active).

For `CN(C)CCCn1c(SCc2ccc(Cl)cc2)nnc1-c1ccncc1`, the binding response (% of control) is 109% (inactive).

Take `CN1CCC(CN)(N2CCN(c3ccccc3)CC2)CC1`: the binding response (% of control) is 146% (active).

For `Cc1ccc(-n2ncc3c2CC(C)(C)CC3NC(=O)Cc2c(C)noc2C)cc1` (stereo not drawn), the binding response (% of control) was 100% (inactive).

On to `CCCC1=Nc2cc(C(=O)NCc3ccco3)ccc2Sc2ccccc21`, for which the binding response (% of control) was 98% (inactive).

On to `O=C(O)c1cc(S(=O)(=O)N(Cc2ccccc2)c2cccc(C(F)(F)F)c2)ccc1Cl`, for which the binding response (% of control) was 108% (inactive).

Regarding `Cn1c(C(=O)N2CCCC(C(=O)NCc3ccccc3)C2)cc2sccc21` (stereo not drawn), the binding response (% of control) is 102% (inactive).

Regarding `O=C(Nc1ccccc1-c1ccccc1)c1ccccc1[N+](=O)[O-]`, the binding response (% of control) is 106% (inactive).

On to `Cc1cccc(NC(=O)c2cc([N+](=O)[O-])ccc2N2CCN(C)CC2)c1`, for which the binding response (% of control) was 101% (inactive).

Consider `O=C(OCc1cc(Cl)ccc1OC(F)F)c1cccnc1`, for which the binding response (% of control) was 281% (active).

Regarding `C[n+]1cc(-c2ccccc2)oc1-c1ccccc1`, the binding response (% of control) is 100% (inactive).

`O=C(c1ccco1)N1CCN(c2cccc(Cl)c2)CC1`: the binding response (% of control) is -2% [inhibitor] (active).

`NS(=O)(=O)c1ccc(NC(=S)N2CCCC2)cc1`: the binding response (% of control) is 100% (inactive).

Turning to `Cc1cc(C)cc(C(=O)NCCN2CCOCC2)c1`, the binding response (% of control) is 109% (inactive).

Regarding `CCOC(=O)c1c(-c2ccccc2)oc2cc(Br)c(O)c(C=O)c12`, the binding response (% of control) was 94% (inactive).

These data come from PubChem BioAssay AID1531 (NMMLSC, 2009).
